Reference: PubChem BioAssay (NCI)
This is part of a sample that, as a whole, favours compounds with a hit. Of some 83,000 tested, about 20% had one in any assay.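 Growth was measured after 48 h exposure to one concentration of compound in 96-well plates. Values under 10 count as active.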 Unmarked numbers belong to inactive results. Calls of active or inactive are those of the source.

What was measured:
Assay in all cases: NCI-60 one-dose screen, 48 h (100 = growth as untreated, 0 = no growth, -100 = all killed)
Conditions in all cases: 10 µM unless noted
DU-145 prostate = test system: DU-145 prostate
K-562 leukemia = test system: K-562 leukemia
MALME-3M melanoma = test system: MALME-3M melanoma
MDA-MB-231 breast = test system: MDA-MB-231 breast
RXF 393 renal = test system: RXF 393 renal
SF-268 CNS = test system: SF-268 CNS
SF-295 CNS = test system: SF-295 CNS
SF-539 CNS = test system: SF-539 CNS
UACC-257 melanoma = test system: UACC-257 melanoma
M14 melanoma = test system: M14 melanoma
HCT-15 colon = test system: HCT-15 colon
HT29 colon = test system: HT29 colon
SNB-75 CNS = test system: SNB-75 CNS
SNB-19 CNS = test system: SNB-19 CNS
U251 CNS = test system: U251 CNS
PC-3 prostate = test system: PC-3 prostate
SK-MEL-5 melanoma = test system: SK-MEL-5 melanoma
UACC-62 melanoma = test system: UACC-62 melanoma
LOX IMVI melanoma = test system: LOX IMVI melanoma
SK-MEL-28 melanoma = test system: SK-MEL-28 melanoma

| SMILES | growth (DU-145 prostate) | growth (K-562 leukemia) | growth (MALME-3M melanoma) | growth (MDA-MB-231 breast) | growth (RXF 393 renal) | growth (SF-268 CNS) [%] | growth (SF-295 CNS) | growth (SF-539 CNS) | growth (UACC-257 melanoma) | growth (M14 melanoma) | growth (HCT-15 colon) | growth (HT29 colon) | growth (SNB-75 CNS) | growth (SNB-19 CNS) | growth (U251 CNS) | growth (PC-3 prostate) | growth (SK-MEL-5 melanoma) | growth (UACC-62 melanoma) | growth (LOX IMVI melanoma) | growth (SK-MEL-28 melanoma) |
| --- | --- | --- | --- | --- | --- | --- | --- | --- | --- | --- | --- | --- | --- | --- | --- | --- | --- | --- | --- | --- |
| O=C(Nc1nccs1)c1noc2ccccc12 | 107% | 87.7% | 96.8% | 91.3% | 110% | 103 | 101% | 95.6% | 90.6% | 96% | 92.8% | 99.5% | 87.9% | 93.5% | 98.5% | 80% | 91.5% | 88% | 95.8% | 103% |
| C#C[C@@]1(O)[C@@H](CO)O[C@@H](n2cc(Cl)c3c(N)ncnc32)[C@@H]1O | 4.44% (active) | 4.99% (active) | -19.5% (active) | -6.34% (active) | -33.4% (active) | 15.3 | -26.8% (active) | -54.3% (active) | 40.9% | -25.8% (active) | 1.65% (active) | 5.79% (active) | -42.4% (active) | 2.86% (active) | -6.87% (active) | -17.3% (active) | -61% (active) | -54.2% (active) | -72.5% (active) | 42.6% |
| COc1cc(-c2cn(-c3ccc(Cl)c(Cl)c3)c(=O)[nH]2)cc(OC)c1OC | 100% | 84.3% | 60.9% | 71.5% | 86.4% | 87.6 | 104% | 91.3% | 87.4% | 95.2% | 103% | 102% | 104% | 81.6% | 95.6% | 104% | 101% | 95.3% | 97.7% | 110% |
| Nc1ccc2c(c1)C(=O)C(=O)c1c-2nc2ccccn12 | -91.1% (active) | 1.75% (active) | -98.7% (active) | -7.84% (active) | 29% | 26.6 | -67.6% (active) | -32.9% (active) | -67.9% (active) | -91.1% (active) | -29.8% (active) | 76.1% | 37.5% | 9.2% (active) | 9.14% (active) | 24% | -99.8% (active) | -85.3% (active) | -12.7% (active) | -28.9% (active) |
| O=C(CCl)N1CCCc2ccccc21 | 97.7% | 101% | 98.3% | 99.5% | 89.1% | 94.9 | 95.7% | 103% | 107% | 93.9% | 99.8% | 103% | 72.6% | 100% | 105% | 96.8% | – | 94.3% | 99.6% | – |
| C=CCn1c(SCC(=O)Nc2ccc(C(=O)/C=C/c3ccc(Cl)cc3)cc2)nnc1-c1cc(OC)c(OC)c(OC)c1 | 100% | 83.8% | 115% | 80.5% | 90.8% | 87.8 | 94.3% | 96.4% | 95.8% | 93.9% | 89.7% | 97.4% | 86.2% | 85.3% | 90.7% | 75.2% | 63.5% | 70.4% | 91.8% | 106% |
| O=C(N/N=C/C[C@@H]1[C@@H](/C=C/[C@@H](O)COc2cccc(Cl)c2)[C@H](O)C[C@@H]1O)c1ccncc1 | 108% | 95.9% | 98.1% | 101% | 105% | 103 | 99.5% | 104% | 77.5% | 99.6% | 99.3% | 71.1% | 90.5% | 98.1% | 92.9% | 91% | 96.6% | 92.9% | 94.3% | 103% |
| CCOCc1nc2ccccc2c(=O)[nH]1 | 107% | 119% | 89.6% | 103% | 117% | 101 | 99.6% | 102% | 108% | 96.2% | 97.2% | 95.9% | 99.2% | 101% | 102% | 95.2% | 104% | 102% | 99.8% | 106% |
